Results published in the supplement of paper PMC6555819.

Tests used:
Assay in all cases: PBM binding z-score (relative to random genomic background probes); higher = stronger binding; sequences stand for … in GC…GCGATTGACAGCGTAGAATGAAGG
[1] = test system: FXR:RXRa (NR concentration 270 nM, RXRa partner concentration 90 nM)
In short: (§1)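 Ligand-free nuclear receptor dimers were bound for 1 h to custom Agilent 4×180K protein-binding microarrays. Detection used antibodies against each partner (one per run). Binding z-scores rest on regression-normalized fluorescence, with random background probes as the reference.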

[2] = test system: LXRa:RXRa (NR concentration 270 nM, RXRa partner concentration 90 nM)
In short: as §1

[3] = test system: LXRa homodimer (NR concentration 270 nM)
In short: as §1

[4] = test system: LXRb:RXRa (NR concentration 270 nM, RXRa partner concentration 90 nM)
In short: as §1

[5] = test system: LXRb homodimer (NR concentration 270 nM)
In short: as §1

[6] = test system: PPARa:RXRa (NR concentration 270 nM, RXRa partner concentration 90 nM)
In short: as §1

[7] = test system: PPARg:RXRa (NR concentration 180 nM, RXRa partner concentration 90 nM)
In short: as §1

[8] = test system: PPARg:RXRa 270nM:90nM, anti-RXR (NR concentration 270 nM, RXRa partner concentration 90 nM)
In short: as §1

[9] = test system: PPARg:RXRa 30nM:10nM, anti-RXR (NR concentration 30 nM, RXRa partner concentration 10 nM)
In short: as §1

[10] = test system: PPARg:RXRa 90nM:30nM, anti-RXR (NR concentration 90 nM, RXRa partner concentration 30 nM)
In short: as §1

[11] = test system: PPARg:RXRa DBDmut IVT, anti-RXR (DBD mutation: RXRa K156A/R161A, NR concentration 270 nM, RXRa partner concentration 90 nM)
In short: as §1

[12] = test system: PPARg:RXRa IVT, anti-PPARg (NR concentration 270 nM, RXRa partner concentration 90 nM)
In short: as §1

[13] = test system: PPARg DBDmut:RXRa IVT, anti-PPARg (DBD mutation: PPARg1 K132A/R137A, NR concentration 270 nM, RXRa partner concentration 90 nM)
In short: as §1

[14] = test system: PPARg DBDmut IVT, anti-PPARg (DBD mutation: PPARg1 K132A/R137A, NR concentration 270 nM)
In short: as §1

[15] = test system: PPARg homodimer (NR concentration 180 nM)
In short: as §1

[16] = test system: PXR:RXRa (NR concentration 270 nM, RXRa partner concentration 90 nM)
In short: as §1

[17] = test system: PXR homodimer (NR concentration 270 nM)
In short: as §1

[18] = test system: RARa:RXR (NR concentration 270 nM, RXRa partner concentration 90 nM)
In short: as §1

[19] = test system: RARa homodimer (NR concentration 270 nM)
In short: as §1

[20] = test system: RARb:RXRa (NR concentration 270 nM, RXRa partner concentration 90 nM)
In short: as §1

Row | Sequence | PBM binding z-score [1] | PBM binding z-score [2] | PBM binding z-score [3] | PBM binding z-score [4] | PBM binding z-score [5] | PBM binding z-score [6] | PBM binding z-score [7] | PBM binding z-score [8] | PBM binding z-score [9] | PBM binding z-score [10] | PBM binding z-score [11] | PBM binding z-score [12] | PBM binding z-score [13] | PBM binding z-score [14] | PBM binding z-score [15] | PBM binding z-score [16] | PBM binding z-score [17] | PBM binding z-score [18] | PBM binding z-score [19] | PBM binding z-score [20]
1 | CAAACTAGGTCAAGATCAAAGTCGGTTTGTGCCA | 3.58 | 2.31 | 0.143 | 1.67 | 0.237 | 4.66 | 7.62 | 6.55 | 4.29 | 6.19 | 8.24 | 8.61 | 5.86 | 4.95 | 2.34 | 1.31 | -0.0944 | 2.05 | 0.622 | 4.02
2 | AGTCAAAGTTCAGGACGAGGTAACGTATAGCACG | 4.44 | 4.03 | 1.43 | 1.92 | 0.317 | 3.43 | 4.7 | 5.09 | 2.17 | 4.27 | -0.0709 | 2.03 | 0.949 | 0.866 | 2.09 | 3.08 | 1.29 | 2.97 | 0.98 | 4.34
3 | GCTATAAGTTGAAAGGGCAACCGAATGATTCTCG | 1.08 | 1.24 | 0.185 | 1.23 | -0.471 | 3.05 | 2.26 | 3.37 | 1.46 | 3.15 | 0.434 | 0.831 | 0.223 | 0.266 | 1.11 | 1.41 | 0.107 | 2.56 | 0.129 | 2.46
4 | AGTCAAAGTTCAGGAAGAGGTAACGTAAAGCACG | 3.92 | 3.76 | 0.911 | 2.07 | 0.602 | 3.54 | 4.98 | 4.92 | 1.98 | 3.88 | 0.106 | 2.18 | 0.684 | 0.616 | 2.21 | 2.84 | 0.943 | 3.04 | 0.831 | 4.45
5 | CCTATTTGGTCAGGAGGTCACACACCGGATATGA | 3.94 | 3.62 | 2.35 | 3.64 | 1.25 | 4.34 | 3.42 | 4.03 | 1.66 | 3.23 | 1.91 | 3.3 | 1.63 | 0.887 | 3.54 | 4.35 | 1.72 | 4.86 | 2.56 | 3.94
6 | ACTAGCAGGCCAAGCGTCACTCAAGATTAGTCCG | -0.5 | -0.376 | -0.471 | -0.815 | -0.983 | 0.102 | 1.12 | 1.84 | 0.377 | 1.73 | 1.13 | 0.488 | 0.0158 | -0.899 | -0.388 | -0.885 | -0.421 | -0.946 | -1.3 | 0.43
7 | CCGAGTATGTTATGGGGCATTCAGGCAACGGTGA | 0.355 | -0.00818 | -0.0828 | 0.322 | -0.243 | 0.665 | 0.711 | 1.75 | 0.316 | 1.35 | 0.63 | 0.892 | -0.0498 | -0.0954 | 0.937 | 0.0662 | 0.093 | 0.394 | 0.535 | 0.242
8 | TTATATAGGTAAATGCTAGGTGAAAGTCCGATCT | 0.733 | 0.69 | 0.375 | 0.64 | 0.108 | 2.18 | 2.61 | 2.59 | 1.97 | 2.34 | 6.27 | 5.32 | 1.86 | 2.12 | 1.28 | 0.481 | 0.535 | 0.686 | 1.58 | 0.351
9 | GCAGCTAGGTCAGGTTGGTCAGCTAACGGGTACG | 1.03 | 0.422 | -0.282 | -0.023 | -0.983 | 1.2 | 0.443 | 0.714 | -0.586 | -0.0508 | 2.64 | 2.05 | -0.736 | -1.04 | 0.817 | -0.0764 | -0.615 | 0.573 | 0.479 | 3.28
10 | ACTTACGGGTCAACGAGGTTATAGCCCGCGTATA | 6.28 | 4.99 | 0.779 | 4.32 | 0.557 | 5.47 | 4.98 | 5.37 | 2.01 | 4.01 | 3.54 | 3.99 | 0.579 | 0.364 | 2.12 | 5.03 | 2.93 | 4.97 | -0.101 | 4.03
11 | TCATATAGGTAAAAGGCGAAAGTCGGTGTGGTAA | 0.336 | 0.537 | 0.094 | 0.746 | -0.359 | 2.66 | 4.65 | 6.15 | 6.72 | 7.04 | 3.92 | 3.21 | 0.28 | 0.103 | 0.768 | 0.309 | 0.159 | 0.628 | 0.926 | 0.164
12 | ATCTCTAGGTAAGCAAGTTCAGTGAATGCCGAAC | 0.021 | 0.323 | 0.32 | -0.00291 | 0.392 | 0.496 | 0.0727 | 0.538 | 0.367 | 0.23 | 1.64 | 1.7 | 0.134 | -0.0297 | 0.55 | 1.37 | 1.12 | 0.257 | 0.268 | 0.858
13 | AAGACAGGGTCATCGTAGGCCAGAGTACGCACAG | 7.28 | 5.76 | 0.0665 | 4.06 | 0.0441 | 6.02 | 5.91 | 5.77 | 2.38 | 3.94 | 1.48 | 2.99 | 0.884 | 0.174 | 1.25 | 4.95 | 0.0301 | 4.92 | 0.453 | 4.23
14 | CCGGACAGGTGAGAAGGTAACTCAGCCTCGATTA | -0.332 | -0.196 | -0.289 | -0.26 | -0.839 | 0.454 | 0.347 | 0.118 | -0.24 | -0.183 | 1.04 | 0.612 | -0.39 | -1.64 | 0.569 | -0.415 | -0.227 | -0.262 | 0.0296 | 0.711
15 | TCTCTTAGTTGATTAGGGCAACCGAAACAGCGGA | 0.698 | 0.799 | 0.13 | 0.868 | 1.26 | 1.22 | 0.00699 | 2.24 | 3.88 | 3.1 | 2.63 | 1.67 | 0.796 | 1.17 | 1.28 | 0.757 | 0.477 | 0.892 | 0.846 | 1.51
16 | CCTCCTGGGCCAAGGTCATTGATCAGTCAAAGCA | 2.96 | 2.89 | 1.06 | 2.86 | -0.68 | 3.57 | 1.39 | 2.83 | 0.457 | 1.75 | -0.293 | 1.48 | -1.33 | -1.61 | 1.55 | 3.38 | 0.83 | 3.49 | -0.129 | 3.47
17 | CCGACTGGGGCAAGGTTACCAGAACGCACAGCCA | 0.168 | 0.506 | -0.288 | 0.501 | -1.15 | 1.97 | 2.79 | 3.43 | 0.792 | 2.68 | 2.21 | 3.49 | -0.808 | -1.44 | 0.502 | 0.259 | 0.151 | 0.58 | -0.644 | 1.63
18 | CCTAGTTGGTCAAGGTCATACACGCTATAGGTAC | 4.77 | 4.27 | 2.86 | 3.52 | 0.89 | 3.97 | 2.79 | 3.21 | 1.22 | 2.74 | 2.28 | 3.11 | 0.777 | 1.26 | 3.11 | 4.21 | 3.04 | 4.33 | 2.79 | 4.04
